PubChem BioAssay (NCI)
This is part of a sample that, as a whole, favours compounds with a hit. Of some 79,000 tested, about 15% had one in any assay. Calls of active or inactive are those of the source. Rule as the data show it: active = growth inhibition above about 70%; inactive = the rest.

assay: NCI Yeast Anticancer Drug Screen. Data for the mlh1 rad18 strain (AID 175); conditions: S. cerevisiae mlh1 rad18 strain growth inhibition; at 50.0 µM; active compounds read high
In short: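 Read-out is yeast growth inhibition, calculated against vehicle-only controls. The compound was applied to a strain engineered with DNA damage repair alterations.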

Question: With CCCCCCCCCCCCCC/C=C\C(CC(=O)O)C(=O)O (centres undefined) as the molecule, how does the growth inhibition read?
Answer: Its growth inhibition is -19.2% (inactive).

Question: For O=C1C=C[C@H](O)[C@@]2(CO)O[C@@H]12, which growth inhibition is on record?
Answer: Its growth inhibition is 11.7% (inactive).

Question: With Nc1ncnc2c1ncn2C1OC(CO)C2OC21 (centres undefined) as the molecule, how does the growth inhibition read?
Answer: Its growth inhibition is -30.4% (inactive).

Question: Which growth inhibition does the source give for N#C/C(=C\c1ccc(C#N)cc1)C(=O)c1ccccc1 here?
Answer: The growth inhibition was 18.9% (inactive).

Question: With Cc1cc2c3ccc(C)[n+](C)c3ccc2n1C as the molecule, how does the growth inhibition read?
Answer: Its growth inhibition is -5.25% (inactive).

Question: With CCCNS(=O)(=O)c1ccc(Cl)cc1 as the molecule, how does the growth inhibition read?
Answer: The growth inhibition was -3.7% (inactive).

Question: With CC(=O)N(CCCCCCN(C(C)=O)C(C)=O)C(C)=O as the molecule, how does the growth inhibition read?
Answer: Its growth inhibition is -6.15% (inactive).

Question: For ClCc1cccc2c(CCl)cccc12, which growth inhibition is on record?
Answer: The growth inhibition was 12.4% (inactive).

Question: Which growth inhibition does the source give for Nc1c(O)c(S(=O)(=O)O)c(O)c2c1C(=O)c1ccccc1C2=O here?
Answer: Its growth inhibition is 33.6% (inactive).

Question: For O=C(O)Cc1ccc(Cl)cc1, which growth inhibition is on record?
Answer: The growth inhibition was 0% (inactive).

Question: For COc1ccc(C(=O)/C(=N/Nc2ccccc2)c2ccc(OC)cc2)cc1, which growth inhibition is on record?
Answer: The growth inhibition was 30.8% (inactive).

Question: With O=C1CSc2ccccc2N1 as the molecule, how does the growth inhibition read?
Answer: The growth inhibition was 11.2% (inactive).

Question: Which growth inhibition does the source give for Clc1ccc(-c2noc(/C=C\c3ccccc3)n2)cc1 here?
Answer: Its growth inhibition is 7.45% (inactive).

Question: With CC(=O)N(C)N=Nc1ccc(C)cc1 as the molecule, how does the growth inhibition read?
Answer: Its growth inhibition is -4.05% (inactive).

Question: For CC(=O)C1C(=O)C(=O)N(c2ccc(Cl)c(Cl)c2)C1=O (centres undefined), which growth inhibition is on record?
Answer: The growth inhibition was -24.9% (inactive).

Question: With CCC(=O)Oc1ccc2ccccc2c1 as the molecule, how does the growth inhibition read?
Answer: Its growth inhibition is 29.8% (inactive).

Question: With COC1OC(C(O)C(O)CO)C(O)C(O)C1O (centres undefined) as the molecule, how does the growth inhibition read?
Answer: Its growth inhibition is 11.7% (inactive).

Question: With CN(C(=S)S(=O)(=O)C12CC3CC(CC(C3)C1)C2)c1ccccc1 as the molecule, how does the growth inhibition read?
Answer: The growth inhibition was -24.9% (inactive).

Question: For COC1OC(C(COC(C)=O)OC(C)=O)C(OC(C)=O)C(OC(C)=O)C1OC(C)=O (centres undefined), which growth inhibition is on record?
Answer: The growth inhibition was -14.8% (inactive).
